We go through seven compounds from PubChem BioAssay.

The nature of the test: small-molecule microarray binders of probe aEGFR, primary screen, biochemical, biotinylated probe, 635/667 nm fluorescence (AID 1097).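 Note: probe is a biotinylated anti-EGFR antibody binding compounds printed on slides; score combines fluorescence near 667 nm and signal to noise of each spot.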 The conditions noted are these: higher = more signal.
For `CCCCC=C[C@@H](NC(=O)OCc1ccccc1Cl)c1ccccc1`, the composite z-score was found to be 0.98.
`COc1cc(C(O)C2C=CC3C(=O)N(C)C(=O)C3N2Nc2ccccc2)cc(OC)c1OC` (configuration not stated) displayed a composite z-score of 0.197.
The value for `C=CC[C@H](OC(=O)Nc1ccc(SC)cc1)c1ccc(O)c2ccccc12` was -0.128.
`[N-]=[N+]=Nc1ccccc1C[C@@]1(C(=O)N2CCOCC2)N=C(c2ccc(OCCCO)cc2)O[C@@H]1c1ccccc1` displayed a composite z-score of 0.778.
On to `COc1ccc(C(=O)Nc2ccc(CN3C(=O)[C@]4(O[C@H](CC(=O)N5Cc6ccccc6C[C@H]5CO)[C@@H]([Si](C)(C)c5ccc(OC)cc5)[C@@H]4C)c4ccccc43)cc2)cc1`, for which the composite z-score was -0.096.
Take `C=CCNC(=O)[C@@H]1[C@H]2C(=O)O[C@H](c3ccccc3)[C@H](c3ccccc3)N2[C@H](c2ccc(O)cc2)[C@@]12C(=O)N(C(=O)OCCOC)c1ccc(C#CC3=CCCCC3)cc12`: the composite z-score was -0.0697.
`C=CCOC(=O)[C@@]1(Cc2ccccc2)C[C@H]2CO[C@H](c3ccc(OC)cc3)N2C1=O` yielded a composite z-score of -0.15.
